Test results published in PubChem BioAssay AID560 (The Scripps Research Institute Molecular Screening Center, 2006).
Among all 65,000 compounds or so, about 980 (1.5%) were called active. The entries come from a sample that favours actives as a whole. Unmarked numbers belong to inactive results.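 Rule for the calls: active = activation above the mean of all tested compounds plus 3 SD (cut at about 49% in these data); inactive = the rest.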

Biological target: Nuclear receptor ROR-alpha (Homo sapiens) (UniProt P35398)
Assay: activators of orphan receptor RORA, primary screen, cell-based, luminescence (AID 560);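 note: 0% = DMSO-treated RORA cells and 100% = added signal equal to DMSO minus mock-transfected cells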
Details: CHO-K1 Gal4-RORA LBD luciferase reporter, at 10 µM, active compounds read high, percent increase over mock-subtracted basal signal

Nuclear receptor ROR-alpha (Homo sapiens), sequence (P35398 whole entry, looked up): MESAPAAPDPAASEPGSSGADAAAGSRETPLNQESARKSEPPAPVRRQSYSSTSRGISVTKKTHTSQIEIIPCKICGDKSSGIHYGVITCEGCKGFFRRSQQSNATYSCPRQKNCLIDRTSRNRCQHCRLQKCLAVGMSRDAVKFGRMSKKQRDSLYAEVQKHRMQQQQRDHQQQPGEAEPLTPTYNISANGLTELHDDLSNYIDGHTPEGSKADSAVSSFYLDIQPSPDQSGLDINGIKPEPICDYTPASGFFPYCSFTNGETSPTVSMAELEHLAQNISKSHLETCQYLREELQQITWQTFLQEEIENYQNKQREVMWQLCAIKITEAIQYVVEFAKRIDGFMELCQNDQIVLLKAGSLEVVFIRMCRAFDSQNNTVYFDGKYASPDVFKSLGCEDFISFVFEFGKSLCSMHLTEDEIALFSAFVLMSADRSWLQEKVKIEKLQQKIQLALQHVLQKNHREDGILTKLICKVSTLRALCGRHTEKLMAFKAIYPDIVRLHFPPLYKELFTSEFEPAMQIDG

| SMILES | activation |
| --- | --- |
| COc1ccc(-c2nc(SCC(=O)N3CCOCC3)n[nH]2)cc1 | 8.1% |
| C#CC(C)(C)NC(=O)CSc1nc2c(c(=O)n(C)c(=O)n2C)n1CCCC | 5% |
| c1ccc(Nc2nc(-c3ccncc3)cs2)nc1 | 50.9% (active) |
| O=C(NC1=NCCS1)c1ccc(Cl)s1 | 80.1% (active) |
| O=C(NCc1cn2ccsc2n1)Nc1ccc(Cl)cc1 | 10.4% |
| COc1ccc(-n2c(SC)nc(O)cc2=O)cc1 | -8.4% |
| O=C1C(C=NCC2CCCO2)=C(O)c2ccccc21 (stereo not drawn) | 48.7% (active) |
| O=C(c1cccs1)N1CCN(C(=O)N2CCOCC2)CC1 | 8.8% |
| Clc1ccc(Nc2nc(-c3cccs3)cs2)nc1 | 41.7% |
| Cn1cccc1C(=O)Nc1nccs1 | 12.1% |
| Nc1c(C(=O)NCc2ccccc2)nnn1Cc1cccc(Cl)c1 | 9.8% |
| CCOC(=O)c1c(C)[nH]c(C(=O)COc2ccc3c(c2)OCO3)c1C | 28.3% |
| c1ccc(-n2ncc3c(N4CCCC4)ncnc32)cc1 | -23.2% |
| COC(=O)c1cccc(NC(=O)CN2CCC(NC(=O)c3cc(OC)c(OC)c(OC)c3)CC2)c1 | 17.2% |
| Cc1ccc(NC(=O)CN2CCC3(O)CCCCC3C2c2ccc3c(c2)OCO3)c(C)c1 (stereo not drawn) | 11.9% |
| CC(=O)c1c(N)n(C)c(=O)n(C)c1=O | -5.2% |
| Cc1ccc(Cc2nc(-c3cccc(C)c3)no2)cc1 | 51.5% (active) |

| SMILES | activation |
| --- | --- |
| Cc1ccsc1-c1nc(CSCC(=O)NCCN2CCCC2)c(C)o1 | 4.3% |
| CCS(=O)(=O)n1nc(-c2ccccc2)nc1SCc1ccccc1 | 32.6% |
| Brc1ccc(Nc2c3c(nc4ncnn24)CCC3)cc1 | -16.4% |
| Cc1ccnc(NC(=O)c2ccc(NC(=O)c3ccco3)cc2)c1 | 29.2% |
| COc1ccc(-n2ncc3c(N4CCc5ccccc54)ncnc32)cc1 | 50.3% (active) |
| CCCCOc1ccc(-c2ncc(C(=O)OCC)c(N)n2)cc1 | 59.3% (active) |
| Cn1c(SCC(=O)c2cccs2)nnc1-c1ccco1 | 20.4% |
| CC(=O)Nc1cccc(NC(=O)c2c(-c3ccccc3)noc2C)c1 | -6.7% |
| COc1cccc(OCC(=O)Nc2ccccc2C(N)=O)c1 | 1.9% |
| COC(=O)C(C)Sc1ccc2nnc(-c3cccc(F)c3)n2n1 (stereo not drawn) | -8% |
| Cc1noc(NS(=O)(=O)c2ccc(NC(=O)C34CCC(CC3)C4)cc2)c1C | 11.6% |
| CC1CCC(NC(=O)c2ccc(N3CCCC3=O)cc2)CC1 (stereo not drawn) | 61.7% (active) |
| O=C(Cn1nnc(-c2ccccc2)n1)NCc1ccccc1 | -3.8% |
| O=c1[nH][nH]c(=O)c2cc(N3CCCC3)ccc12 | 1.1% |
| N#CC(=C1SC=CS1)c1nc(-c2ccccc2)cs1 | 59.7% (active) |
| CC(C)NS(=O)(=O)c1ccc(NC(=O)c2cccnc2)cc1 | 25.4% |
